In PubChem BioAssay (Tox21):
Records with an inconclusive call do not appear. Entries that show only a call come without a potency. Where a structure was tested more than once in an assay, its records may differ in their call. Activity calls are given as the source filed them. Unless noted, calls follow the shape of the dose curve; as a rule, active = well fitted curve in the direction sought with a large enough effect in the repeat runs; inconclusive = weak or mixed curves; inactive = no such curve, though single readings can be large; an effect the other way counts as inactive or inconclusive.

Columns and labels:
[1] = qHTS assay to identify small molecule agonists of the RXR signaling pathway - cell viability counter screen (AID 1159529); also: nearly all actives have a fitted effect of over 50% in size; also: potency is read from the fitted curve at half-maximal effect
Outline: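 Tox21 10K compounds were tested for cytotoxicity against GeneBLAzer RXR-alpha HEK 293T cells grown in 2% charcoal-stripped FBS. Exposure lasted 16 hr at 37 C, 5% CO2; viability read by CellTiter-Glo luminescence.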

[2] = qHTS assay to identify small molecule antagonists of the retinoid acid receptor (RAR) signaling pathway - cell viability counter screen (AID 1159551); also: nearly all actives have a fitted effect of over 35% in size
Outline: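 Cytotoxicity counter screen: ATP content quantified by CellTiter-Glo luminescence in C3RL4 cells treated 6 hr at 37 C with compound and retinol (1 uM final). Cells plated at 1,000/well and cultured overnight before dosing.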

[3] = qHTS assay to identify small molecule antagonists of the retinoic acid receptor (RAR) signaling pathway (AID 1159552; also: nearly all actives have a fitted effect of over 50% in size; also: potency is read from the fitted curve at half-maximal effect)
Outline: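 Overnight-plated C3RL4 reporter cells get compound, then retinol to 1 uM final; plates sit 6 hr at 37 C, 5% CO2. A luciferase reagent is added and light output recorded after 30 min at room temperature.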

[4] = qHTS assay to identify small molecule agonists of the retinoic acid receptor (RAR) signaling pathway (AID 1159553); conditions: C3RL4 RARE luciferase reporter, agonist, 6 h; activation: at 73.3 µM (top of the series) unless noted
Outline: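 Luminescence was measured 30 min after luciferase reagent addition at room temperature. Before that, C3RL4 reporter cells (1,000 per well, plated overnight) were treated with compound for 6 hr at 37 C and 5% CO2.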

[5] = qHTS assay to identify small molecule antagonists of the estrogen related receptor (ERR) signaling pathway from Tox21 library - cell viability counter screen (AID 1224834); also: nearly all actives have a fitted effect of over 30% in size
Outline: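 CellTiter-Fluor fluorescence, read after 30 min at 37 C, measures viability of ERR cells. Cells plated at 2,000/well and incubated 6 h before pin-tool compound addition, then exposed 17.5 hours at 37 C.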

[6] = target: Luciferin 4-monooxygenase (Photinus pyralis) (UniProt P08659); experiment: qHTS assay to identify small molecule inhibitors of firefly luciferase (AID 1224835); also: nearly all actives have a fitted effect of over 25% in size; also: potency is read from the fitted curve at half-maximal effect
Sequence of Luciferin 4-monooxygenase (Photinus pyralis) (P08659 whole entry, looked up): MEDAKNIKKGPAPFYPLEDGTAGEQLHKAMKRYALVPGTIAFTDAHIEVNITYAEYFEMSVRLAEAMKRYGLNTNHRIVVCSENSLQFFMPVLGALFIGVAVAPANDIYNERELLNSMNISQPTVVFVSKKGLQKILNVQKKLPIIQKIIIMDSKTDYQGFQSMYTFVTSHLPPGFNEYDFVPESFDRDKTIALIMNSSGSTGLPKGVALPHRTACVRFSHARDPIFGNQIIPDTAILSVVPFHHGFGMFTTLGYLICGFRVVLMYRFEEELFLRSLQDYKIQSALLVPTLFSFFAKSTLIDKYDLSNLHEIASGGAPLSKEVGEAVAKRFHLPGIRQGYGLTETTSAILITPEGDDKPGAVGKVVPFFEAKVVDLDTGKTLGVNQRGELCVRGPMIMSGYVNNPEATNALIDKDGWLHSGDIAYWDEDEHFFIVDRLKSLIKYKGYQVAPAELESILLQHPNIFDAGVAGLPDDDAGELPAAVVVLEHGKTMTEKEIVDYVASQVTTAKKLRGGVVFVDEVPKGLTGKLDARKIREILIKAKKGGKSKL
Outline: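 Quantitative HTS format; KM concentrations of both substrates. Purified P. pyralis FLuc activity quantified from luminescence images.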

[7] = qHTS assay to identify small molecule agonists of the constitutive androstane receptor (CAR) signaling pathway - cell viability counter screen (AID 1224836); also: nearly all actives have a fitted effect of over 45% in size
Outline: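 Fluorescence from CellTiter-Fluor indicates live cells after 23 h exposure. The human hepatoma line expresses hCAR and a CYP2B6-2.2kb reporter. Incubation medium contains 0.75 uM PK11195 (final).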

[8] = qHTS assay to identify small molecule antagonists of the constitutive androstane receptor (CAR) signaling pathway - cell viability counter screen (AID 1224837); also: nearly all actives have a fitted effect of over 45% in size
Outline: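 Cytotoxicity counter-screen: CellTiter-Fluor fluorescence after 23 h compound exposure (15-point qHTS) in double-stable HepG2-CYP2B6-hCAR cells, with 50 nM CITCO added.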

[9] = target: Nuclear receptor subfamily 1 group I member 3 (Homo sapiens) (UniProt Q14994); experiment: qHTS assay to identify small molecule antagonists of the constitutive androstane receptor (CAR) signaling pathway (AID 1224838);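 also: HepG2 cells stably expressing hCAR with CYP2B6 luciferase reporter stimulated by CITCO; nearly all actives have a fitted effect of over 40% in size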
Sequence of Nuclear receptor subfamily 1 group I member 3 (Homo sapiens) (Q14994 whole entry, looked up): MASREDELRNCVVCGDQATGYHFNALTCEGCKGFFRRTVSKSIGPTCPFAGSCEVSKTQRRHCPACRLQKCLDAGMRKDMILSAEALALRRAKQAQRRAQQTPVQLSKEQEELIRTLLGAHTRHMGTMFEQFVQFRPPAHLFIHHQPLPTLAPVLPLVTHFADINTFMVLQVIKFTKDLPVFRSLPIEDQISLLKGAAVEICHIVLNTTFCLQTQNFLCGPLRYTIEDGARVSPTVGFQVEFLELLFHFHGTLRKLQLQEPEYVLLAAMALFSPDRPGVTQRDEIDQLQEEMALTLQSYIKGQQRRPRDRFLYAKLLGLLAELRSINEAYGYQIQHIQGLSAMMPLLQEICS
Outline: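 Antagonism measured as luciferase signal (ONE-Glo, 30 min, room temperature) in CAR-stimulated cells: HepG2-CYP2B6-hCAR double-stable line exposed 24 hr at 37 C to compound in a 15-point series plus 50 nM CITCO.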

[10] = target: Nuclear receptor subfamily 1 group I member 3 (Homo sapiens) (UniProt Q14994); experiment: qHTS assay to identify small molecule agonists of the constitutive androstane receptor (CAR) signaling pathway (AID 1224839);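 also: HepG2 cells stably carrying human CAR and a CYP2B6 luciferase reporter; nearly all actives have a fitted effect of over 15% in size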
Outline: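 Stable hCAR/CYP2B6-2.2kb HepG2 line in DMEM with 10% FBS; compounds (15 concentrations) and 0.75 uM PK11195 final, 24 h at 37 C/5% CO2, then ONE-Glo luminescence after 30 min.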

[11] = qHTS assay to identify small molecule antagonists of the estrogen related receptor signaling pathway with the pleiotropic PPARgamma coactivator (PGC) from Tox21 10K library - cell viability counter screen (AID 1224840; active = well fitted cell-killing curve with a large enough effect in the repeat runs, not every such curve was filed as active; also: nearly all actives have a fitted effect of over 40% in size; also: potency is read from the fitted curve at half-maximal effect)
Outline: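 Counter-screen for cytotoxicity: after 17.5 h compound exposure at 37 C, CellTiter-Fluor reagent added to PGC/ERR cells for 30 min and fluorescence read. Cells were seeded at 2,000 per well 6 h before dosing.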

[12] = target: Thyrotropin receptor (Homo sapiens) (UniProt P16473); experiment: qHTS assay to identify small molecule agonists of the thyroid stimulating hormone receptor (TSHR) signaling pathway (AID 1224843; calls by dose curve; also: nearly all actives have a fitted effect of over 45% in size)
Sequence of Thyrotropin receptor (Homo sapiens) (P16473 whole entry, looked up): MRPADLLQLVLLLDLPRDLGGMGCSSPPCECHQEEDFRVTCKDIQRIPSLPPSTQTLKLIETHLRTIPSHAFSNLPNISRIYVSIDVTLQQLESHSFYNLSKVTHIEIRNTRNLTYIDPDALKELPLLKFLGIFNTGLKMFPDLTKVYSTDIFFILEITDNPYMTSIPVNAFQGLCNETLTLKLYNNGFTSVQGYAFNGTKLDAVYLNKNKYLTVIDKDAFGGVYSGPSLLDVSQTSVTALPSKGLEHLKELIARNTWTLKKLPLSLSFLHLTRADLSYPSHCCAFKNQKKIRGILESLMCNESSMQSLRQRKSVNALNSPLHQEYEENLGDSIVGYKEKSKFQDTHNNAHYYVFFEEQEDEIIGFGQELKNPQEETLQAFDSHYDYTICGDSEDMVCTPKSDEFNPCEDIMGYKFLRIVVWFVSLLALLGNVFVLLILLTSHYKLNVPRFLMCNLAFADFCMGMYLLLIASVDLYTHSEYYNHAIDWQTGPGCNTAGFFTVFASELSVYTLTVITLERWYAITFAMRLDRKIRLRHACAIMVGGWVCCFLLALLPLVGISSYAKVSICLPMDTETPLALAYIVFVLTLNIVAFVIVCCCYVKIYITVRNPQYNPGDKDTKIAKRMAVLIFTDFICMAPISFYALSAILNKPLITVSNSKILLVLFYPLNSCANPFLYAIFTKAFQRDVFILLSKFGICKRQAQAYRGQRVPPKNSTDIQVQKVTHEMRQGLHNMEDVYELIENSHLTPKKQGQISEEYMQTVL
Outline: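 Compounds are titrated over 15 concentrations, in triplicate, onto TSHR-HEK293 cells seeded at 800/well. Plates sit 30 min at room temperature before cAMP-d2 and anti-cAMP cryptate are added; signal is read after a further hour.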

[13] = qHTS assay to identify small molecule antagonists of the estrogen related receptor signaling pathway with the pleiotropic PPARgamma coactivator (PGC) from Tox21 10K library (AID 1224841; call rule not given here; also: actives are mostly falling curves and most rising ones were filed inactive; nearly all actives have a fitted effect of over 50% in size)
Outline: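 Luminescence (One-Glo, 30 min at room temperature) after 18 h compound treatment at 37 C of PGC/ERR reporter cells plated at 2,000 cells/well and settled 6 h beforehand.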

SMILES	Potency [1]	Potency [2]	Potency [3]	Potency [4]	Potency [5]	Potency [6]	Potency [7]	Potency [8]	Potency [9]	Potency [10]	Potency [11]	Potency [12]	Potency [13]
CC(=O)OC(C)(C)C1CC=C(C)CC1 (stereo unspecified)	inactive	inactive	inactive	inactive	inactive	inactive	inactive	inactive	inactive	inactive	inactive	inactive	
CCCCCC(C)=O	inactive	inactive	inactive	inactive	inactive	inactive	inactive	inactive	inactive	inactive	inactive		inactive
Cc1cc(CC(=O)O)n(C)c1C(=O)c1ccc(Cl)cc1	inactive	inactive	inactive	inactive	inactive	inactive	inactive	inactive			inactive		
Cc1ccc(C(C)C)cc1	inactive	inactive	inactive	inactive	inactive	inactive	inactive	inactive	inactive	inactive	inactive	inactive	
O=Cc1ccc(CO)o1	inactive	inactive	inactive	inactive	inactive	inactive	inactive	inactive	inactive	inactive	inactive	inactive	
Oc1ccc(Cc2ccccc2O)cc1	inactive	inactive	inactive	inactive	inactive	inactive	inactive	inactive	inactive		inactive	inactive	
CC(=O)OC[C@H]1O[C@@](COC(C)=O)(O[C@H]2O[C@H](COC(C)=O)[C@@H](OC(C)=O)[C@H](OC(C)=O)[C@H]2OC(C)=O)[C@@H](OC(C)=O)[C@@H]1OC(C)=O	inactive	inactive	inactive	inactive	inactive	inactive	inactive	inactive			inactive	inactive	
CC1=CC(=O)CC(C)(C)C1	25.3 µM (active) and inactive	inactive	4.99 µM (active) and inactive	inactive		36.6 µM (active) and inactive					28.1 µM (active) and inactive	inactive	inactive
CC(=O)c1nccs1	inactive	inactive	inactive	inactive		inactive	inactive	inactive	inactive	inactive	inactive	inactive	
Brc1ccc(Oc2ccc(Br)cc2)cc1	inactive	inactive	inactive	inactive		inactive	inactive	inactive	inactive	inactive	inactive		
NC1CCCCC1N (stereo unspecified)	inactive	inactive	inactive	inactive			inactive	inactive	inactive	inactive	inactive		
O=C(Cl)c1ccc(C(=O)Cl)cc1	inactive	inactive	inactive	inactive			inactive	inactive	inactive	inactive	inactive	inactive	
